Assay results from PubChem BioAssay (NCI).
The panel holds about 79,000 compounds, 15% with a hit somewhere; the sample as a whole holds those more often. Values without a mark were called inactive. Calls of active or inactive are those of the source. Cut-off read from the data, not from the text of the source: active = growth inhibition above about 70%; inactive = the rest.

Assays:
[1] = NCI Yeast Anticancer Drug Screen. Data for the rad50 strain (AID 155);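 note: 0% = growth of vehicle-only cultures of the same strain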; settings: S. cerevisiae rad50 strain growth inhibition; at 50.0 µM; stronger effect = higher value
How it was run: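 Inhibition values express reduced yeast growth in compound-treated cultures relative to vehicle-treated controls.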

[2] = NCI Yeast Anticancer Drug Screen. Data for the mec2-1 strain (AID 157); settings: S. cerevisiae mec2-1 strain, at 50.0 µM, stronger effect = higher value
How it was run: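 Test agents were screened against the mec2-1 yeast strain, with defined DNA repair or cell cycle alteration. Growth was scored as inhibition against vehicle-only controls.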

[3] = NCI Yeast Anticancer Drug Screen. Data for the sgs1 mgt1 strain (AID 161);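 note: 0% = growth of cultures given vehicle only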; settings: S. cerevisiae sgs1 mgt1 strain, at 50.0 µM, stronger effect = higher value
How it was run: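 Test agents were incubated with a DNA-repair-mutant yeast strain. Growth was then read and compared against vehicle-treated controls.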

[4] = NCI Yeast Anticancer Drug Screen. Data for the cln2 rad14 strain (AID 165);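 note: 0% = growth equal to vehicle treated cultures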; settings: S. cerevisiae cln2 rad14 strain, at 50.0 µM, stronger effect = higher value
How it was run: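 Growth of compound-exposed yeast (cln2 rad14 genotype) measured and expressed as inhibition relative to vehicle.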

[5] = NCI Yeast Anticancer Drug Screen. Data for the bub3 strain (AID 167); settings: S. cerevisiae bub3 mutant strain, at 50.0 µM, stronger effect = higher value
How it was run: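 Steps: expose the mutant yeast strain to compound; grow alongside vehicle-treated cultures; measure growth; express inhibition against the vehicle cultures.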

[6] = NCI Yeast Anticancer Drug Screen. Data for the mlh1 rad18 strain (AID 175); settings: S. cerevisiae mlh1 rad18 strain growth inhibition; at 50.0 µM; stronger effect = higher value
How it was run: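 In this whole-cell yeast screen, a strain with altered DNA damage repair is challenged with compound, and its growth is measured against matched vehicle-treated controls.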

O=c1cc(-c2ccc3c(c2)OCO3)oc2ccccc12
growth inhibition [1]: 20.4% | growth inhibition [2]: 1.8% | growth inhibition [3]: 6% | growth inhibition [4]: -2.35% | growth inhibition [5]: -5.25% | growth inhibition [6]: -3.8%

CCOC(=O)C1(C)CCCc2sc(N)c(C#N)c21 (stereo unspecified)
growth inhibition [1]: -42.4% | growth inhibition [2]: -7.55% | growth inhibition [3]: -11.1% | growth inhibition [4]: -6.45% | growth inhibition [5]: -14.2% | growth inhibition [6]: 5.45%

CC1=CCC2(C#N)CCC1C2O (stereo unspecified)
growth inhibition [1]: 15.2% | growth inhibition [2]: 17.8% | growth inhibition [3]: 8.1% | growth inhibition [4]: 22.4% | growth inhibition [5]: 10.4% | growth inhibition [6]: 17.6%

CCOc1ccc(NC(=O)C(Br)C(Br)C(=O)O)cc1 (stereo unspecified)
growth inhibition [1]: 85.7% (active) | growth inhibition [2]: 98.5% (active) | growth inhibition [3]: 96.8% (active) | growth inhibition [4]: 95.4% (active) | growth inhibition [5]: 98.5% (active) | growth inhibition [6]: 94.6% (active)

CC(=O)NNc1nc(C)c(C(=O)/C=C/c2ccccc2Cl)s1
growth inhibition [1]: 37.5% | growth inhibition [2]: 16.1% | growth inhibition [3]: 17.4% | growth inhibition [4]: 19.4% | growth inhibition [5]: 23.1% | growth inhibition [6]: 43.5%

Cc1nc2cnc(N)nc2nc1C
growth inhibition [1]: -6.85% | growth inhibition [2]: -16.9% | growth inhibition [3]: -3.65% | growth inhibition [4]: -40.4% | growth inhibition [5]: 0.8% | growth inhibition [6]: 0.75%

COC1OC2COc3ccccc3OC2C2C1N2C(N)=S (stereo unspecified)
growth inhibition [1]: 3.4% | growth inhibition [2]: 22.5% | growth inhibition [3]: 16.7% | growth inhibition [4]: 1.65% | growth inhibition [5]: 19.4% | growth inhibition [6]: 12.9%

C=CC(=O)Nc1ccc(Br)cc1
growth inhibition [1]: 2.85% | growth inhibition [2]: -9.2% | growth inhibition [3]: -4.35% | growth inhibition [4]: -6.9% | growth inhibition [5]: 8.65% | growth inhibition [6]: 2.35%

CC(C)(C)C1CC[C@H]2c3c([nH]c4ccc(Br)cc34)[C@H]3C(=O)N(c4ccccc4)C(=O)[C@H]3[C@H]2C1 (stereo partly specified)
growth inhibition [1]: 18.4% | growth inhibition [2]: -2.7% | growth inhibition [3]: 27.2% | growth inhibition [4]: 29.4% | growth inhibition [5]: -0.15% | growth inhibition [6]: 12.6%

Nc1ccc(C(=O)c2ccccc2)cc1Cl
growth inhibition [1]: 60.7% | growth inhibition [2]: 35% | growth inhibition [3]: 56.4% | growth inhibition [4]: 6.75% | growth inhibition [5]: 36.2% | growth inhibition [6]: 36.1%

O=C1Cc2c(c3ccccc3c3ccccc23)C1
growth inhibition [1]: 20.9% | growth inhibition [2]: 7.5% | growth inhibition [3]: -4.1% | growth inhibition [4]: -41% | growth inhibition [5]: 4% | growth inhibition [6]: 20.9%

COc1cc(C(C)(C)C)c2oc3c(c2c1)C(=O)C(C(C)(C)C)=CC3(OC)OC
growth inhibition [1]: 13.4% | growth inhibition [2]: -6.75% | growth inhibition [3]: -17% | growth inhibition [4]: 6.4% | growth inhibition [5]: 2.25% | growth inhibition [6]: -1.65%

COc1cc(/C=C/c2ccc([N+](=O)[O-])cc2[N+](=O)[O-])ccc1O
growth inhibition [1]: 24.3% | growth inhibition [2]: 8.5% | growth inhibition [3]: 28.6% | growth inhibition [4]: 19.1% | growth inhibition [5]: 9.25% | growth inhibition [6]: 25.9%

O=C1OC(C2OC(=O)C(=O)C2C(=O)c2cccc([N+](=O)[O-])c2)C(C(=O)c2cccc([N+](=O)[O-])c2)C1=O (stereo unspecified)
growth inhibition [1]: 0.5% | growth inhibition [2]: 40.9% | growth inhibition [3]: 13.3% | growth inhibition [4]: -33.6% | growth inhibition [5]: -36.5% | growth inhibition [6]: 29.6%

CC(=O)Oc1cccn(C)c1=O
growth inhibition [1]: 18.6% | growth inhibition [2]: 19.1% | growth inhibition [3]: -6.35% | growth inhibition [4]: 24.6% | growth inhibition [5]: 32.5% | growth inhibition [6]: 21.1%

CCc1ccc(NC(=O)Nc2ccc(Cl)cc2)cc1
growth inhibition [1]: -3.2% | growth inhibition [2]: 7.75% | growth inhibition [3]: -8.65% | growth inhibition [4]: -16.9% | growth inhibition [5]: -0.8% | growth inhibition [6]: -12.6%

Cc1cc2c(=O)cc(-c3ccc(F)cc3)oc2c(C(=O)O)c1C
growth inhibition [1]: -19.1% | growth inhibition [2]: -1.1% | growth inhibition [3]: -5.6% | growth inhibition [4]: 17.4% | growth inhibition [5]: -4.4% | growth inhibition [6]: 33.3%

Nc1ccc(CC(=O)O)cc1
growth inhibition [1]: 28.6% | growth inhibition [2]: -10.7% | growth inhibition [3]: -26.4% | growth inhibition [4]: -47.2% | growth inhibition [5]: 7.25% | growth inhibition [6]: 0.05%

O=[N+]([O-])c1ccc(NCn2c(=S)sc3ccccc32)cc1
growth inhibition [1]: 13.7% | growth inhibition [2]: -27% | growth inhibition [3]: 11.4% | growth inhibition [4]: 2.15% | growth inhibition [5]: 2.8% | growth inhibition [6]: 3.6%

C=CCNC(=S)Nc1cccc(OC(=O)NC2CCCCC2)c1
growth inhibition [1]: -0.15% | growth inhibition [2]: 2.05% | growth inhibition [3]: 3.75% | growth inhibition [4]: -19.6% | growth inhibition [5]: 14.3% | growth inhibition [6]: -4.7%

O=C(c1ccccc1)[C@H]1Nc2ccc(Cl)cc2[C@H]2CCC[C@@H]12
growth inhibition [1]: -2.4% | growth inhibition [2]: -30.2% | growth inhibition [3]: 0.1% | growth inhibition [4]: 10.2% | growth inhibition [5]: -14.6% | growth inhibition [6]: -17.1%

Cc1cc(-c2ccc(Cl)cc2)c(C#N)c(=S)n1C1OC(CO)C(O)C(O)C1O (stereo unspecified)
growth inhibition [1]: -19.4% | growth inhibition [2]: -11% | growth inhibition [3]: -5.3% | growth inhibition [4]: 2.8% | growth inhibition [5]: -2.95% | growth inhibition [6]: 2.8%

CCOC(=O)c1cc2c(nc1C)-c1cc(Cl)ccc1OC2OCc1ccccc1 (stereo unspecified)
growth inhibition [1]: -1.65% | growth inhibition [2]: -3% | growth inhibition [3]: -21.6% | growth inhibition [4]: -3.55% | growth inhibition [5]: -12.2% | growth inhibition [6]: 4.3%

O=C1C(Cl)=C(SCc2ccccc2)C(=O)c2ccccc21
growth inhibition [1]: 17.8% | growth inhibition [2]: 72.7% (active) | growth inhibition [3]: 48.2% | growth inhibition [4]: -11.3% | growth inhibition [5]: 61.9% | growth inhibition [6]: 42.9%

COc1cc(C)c(C2NC(=O)c3ccccc3N2)cc1C (stereo unspecified)
growth inhibition [1]: 10.1% | growth inhibition [2]: 2.8% | growth inhibition [3]: -10.1% | growth inhibition [4]: 17.4% | growth inhibition [5]: -2.55% | growth inhibition [6]: -4.55%

COc1cc2c3c(c1)[nH]c(=S)n3C(=O)CS2
growth inhibition [1]: -18.9% | growth inhibition [2]: -30.1% | growth inhibition [3]: -57.4% | growth inhibition [4]: -16.7% | growth inhibition [5]: -18.7% | growth inhibition [6]: -40.9%

O=C1CSc2nc3c(I)cc(I)cc3c(=O)n21
growth inhibition [1]: 2.65% | growth inhibition [2]: 6.2% | growth inhibition [3]: -0.75% | growth inhibition [4]: -25.1% | growth inhibition [5]: -7.3% | growth inhibition [6]: -0.6%

C(=N\N1CCN(/N=C/c2c[nH]c3ccccc23)CC1)/c1c[nH]c2ccccc12
growth inhibition [1]: 10.3% | growth inhibition [2]: -11.5% | growth inhibition [3]: -12.8% | growth inhibition [4]: -1.05% | growth inhibition [5]: 0.7% | growth inhibition [6]: -3.05%

CN(C)/C(N)=N\C(N)=Nc1cc2ccccc2c2ccccc12
growth inhibition [1]: 1.3% | growth inhibition [2]: -9.55% | growth inhibition [3]: -0.2% | growth inhibition [4]: -23.2% | growth inhibition [5]: 2.25% | growth inhibition [6]: -0.55%

O=C1NC(Cc2cccc(I)c2)C(=O)N1c1ccccc1 (stereo unspecified)
growth inhibition [1]: 37.3% | growth inhibition [2]: 3.1% | growth inhibition [3]: 31.9% | growth inhibition [4]: 28.8% | growth inhibition [5]: 16.4% | growth inhibition [6]: 29.4%

Cc1cc(Cl)ccc1NC(N)=O
growth inhibition [1]: -5.95% | growth inhibition [2]: -20.3% | growth inhibition [3]: 5.15% | growth inhibition [4]: 22.4% | growth inhibition [5]: -3.7% | growth inhibition [6]: -1.85%

O=C(Nc1ccccc1)c1cc(S(=O)(=O)n2cc[nH]c2=O)c(S)cc1Cl
growth inhibition [1]: 9.5% | growth inhibition [2]: 3.6% | growth inhibition [3]: 5.1% | growth inhibition [4]: -5.1% | growth inhibition [5]: 2.65% | growth inhibition [6]: 13.2%

CC(=O)/C=C1/NC(C(=O)c2ccccc2)=CNC1c1ccccc1 (stereo unspecified)
growth inhibition [1]: 4.95% | growth inhibition [2]: 3.75% | growth inhibition [3]: 20.6% | growth inhibition [4]: -14.5% | growth inhibition [5]: 9.95% | growth inhibition [6]: 18.8%

CN(C)Cc1c(C(O)(c2ccccc2)c2ccccc2)cc2ccccc2c1Cl
growth inhibition [1]: -12.8% | growth inhibition [2]: -15.3% | growth inhibition [3]: -25.6% | growth inhibition [4]: -3% | growth inhibition [5]: 1.05% | growth inhibition [6]: -10.4%

CCCOC1CC(C)C(O)C(C)C1 (stereo unspecified)
growth inhibition [1]: 24.6% | growth inhibition [2]: -4.15% | growth inhibition [3]: 3.35% | growth inhibition [4]: -10.8% | growth inhibition [5]: -1.35% | growth inhibition [6]: 15.5%

O=C(O)CCSC1=CC(=O)C(SCCC(=O)O)=CC1=O
growth inhibition [1]: 5.35% | growth inhibition [2]: -13.2% | growth inhibition [3]: -1.4% | growth inhibition [4]: -75.7% | growth inhibition [5]: 4.9% | growth inhibition [6]: -15.2%

N#CC1(c2ccccc2)OC1(C#N)c1ccccc1 (stereo unspecified)
growth inhibition [1]: 3.1% | growth inhibition [2]: -14.6% | growth inhibition [3]: -4.8% | growth inhibition [4]: -22.2% | growth inhibition [5]: -11.2% | growth inhibition [6]: -7.6%

O=C1CC(c2ccccc2)Oc2cc(O)cc(O)c21 (stereo unspecified)
growth inhibition [1]: 9.1% | growth inhibition [2]: -30.8% | growth inhibition [3]: 9.2% | growth inhibition [4]: 22.6% | growth inhibition [5]: -14.4% | growth inhibition [6]: 16.7%

Cc1c(O)ccc(N=O)c1O
growth inhibition [1]: 20.4% | growth inhibition [2]: 2.6% | growth inhibition [3]: 18.9% | growth inhibition [4]: 35.8% | growth inhibition [5]: -1.6% | growth inhibition [6]: 8.15%

c1ccc2c(c1)CCc1ccccc1N=N2
growth inhibition [1]: -8.1% | growth inhibition [2]: -1.55% | growth inhibition [3]: -17.1% | growth inhibition [4]: -30.4% | growth inhibition [5]: -1.4% | growth inhibition [6]: 5.35%

N#CNc1nc(N)cc(N)n1
growth inhibition [1]: 2.25% | growth inhibition [2]: 9.35% | growth inhibition [3]: -1.5% | growth inhibition [4]: -5.85% | growth inhibition [5]: -1% | growth inhibition [6]: -4.6%
